Bioassay records deposited in PubChem by Columbia University Molecular Screening Center.
An excerpt weighted towards active compounds, which were near 1.7% of everything screened.
E-sel TNF inh – TNF alpha driven E-selectin expression inhibition; HUVEC TNFa-induced E-selectin immunofluorescence, high content; inhibition, % at 2 µM; hit rate 0.71% among 120,000; AID 1246;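 active means inhibition above the batch mean plus 3 SD, and confirmed as a hit on visual image review, cut at about 43% in these data; inconclusive means passes the inhibition cutoff but fails visual image review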
HUVEC tox TNFa – HUVEC cytotoxicity counter-screen, TNF alpha stimulated; HUVEC TNFalpha-stimulated, Hoechst cell count, imaging; cell count reduction, % at 2 µM; hit rate 0.17% among 93,000; AID 848;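 active means cell count reduction exceeding the screen mean by over 5 SD, scaled to untreated wells per plate, cut at about 78% in these data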;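 further: cells counted after 24 h of TNF alpha exposure following the 1 h pretreatment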
VCAM1 TNFa inh – reduces TNF alpha induced VCAM1 expression in HUVEC. hit rate 0.48% among 95,000. HUVEC TNFa-induced VCAM-1 immunofluorescence, high-content imaging. inhibition, % at 2 µM. AID 802;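 active means inhibition above the batch mean plus 3 SD, with images confirmed as a hit by eye, cut at about 37% in these data; inconclusive means inhibition above that limit but hit not confirmed in images; inactive means inhibition not above that limit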
IL1B NFkB pot – enhances IL-1B driven NFkB nuclear translocation | HUVEC IL-1B NFkB p65 nuclear translocation imaging | activation, % at 2 µM | hit rate 0.3% among 94,000 | AID 819;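 active means activation above 40%, about the mean plus 3 SD, also judged a hit on visual image review; inconclusive means activation above 40% but not a hit on visual review; inactive means activation not above 40% and no visual hit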;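 further: percent activation is computed from the nuclear over cytoplasmic p65 intensity ratio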
HUVEC tox IL1B – toxic to HUVEC cells under IL-1B stimulation; HUVEC cell count loss, Hoechst imaging, IL-1B stimulated; cell count reduction, % at 2 µM; hit rate 0.41% among 94,000;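 active means cell count reduction more than 3 SD above the screen-wide mean, cut at about 70% in these data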
IL1B NFkB inh – blocks IL-1B driven NFkB nuclear translocation in HUVEC cells. HUVEC IL-1B NFkB p65 nuclear translocation imaging. inhibition, % at 2 µM. hit rate 0.43% among 94,000. AID 796;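 active means inhibition above about 30% together with a positive call from visual inspection of the well image, limit read from the data; inconclusive means inhibition above a set limit but visual check negative; inactive means inhibition not above a set limit, visual check negative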;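 further: nuclear over cytoplasmic p65 intensity ratio measured by imaging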
Large screens that a line does not name were inactive.

Cn1cnnc1SCC(=O)c1c(N)n(Cc2ccccc2)c(=O)n(C)c1=O	none (no result: HUVEC tox TNFa, VCAM1 TNFa inh, IL1B NFkB pot, HUVEC tox IL1B, IL1B NFkB inh)
O=C(c1cccs1)N(C(=O)c1cccs1)c1ccc(Br)cn1	E-sel TNF inh 45
CS(=O)(=O)c1ccc(Cl)c(NC(=O)c2ccc3ccccc3c2)c1	E-sel TNF inh 63.5 (no result: HUVEC tox TNFa, VCAM1 TNFa inh, IL1B NFkB pot, HUVEC tox IL1B, IL1B NFkB inh)
COc1cc(C2C(C#N)=C(N)Oc3cc(C)n(CCc4ccccc4)c(=O)c32)cc2c1OCO2 (stereo not drawn)	E-sel TNF inh 95 (no result: HUVEC tox TNFa, VCAM1 TNFa inh, IL1B NFkB pot, HUVEC tox IL1B, IL1B NFkB inh)
COc1ccc(CNC(=O)C(c2ccco2)N(Cc2cccs2)C(=O)Cc2cccs2)cc1 (stereo not drawn)	IL1B NFkB pot 41
N#Cc1c(NC(=S)NC(=O)c2ccccc2)sc2c1CCC2	none (no result: HUVEC tox TNFa, VCAM1 TNFa inh, IL1B NFkB pot, HUVEC tox IL1B, IL1B NFkB inh)
CCN1CCc2c(sc(NC(=S)NC(=O)c3ccccc3)c2C#N)C1	HUVEC tox IL1B 93
COC(=O)C1=C(C)N(C)C(=O)NC1c1ccccc1 (stereo not drawn)	IL1B NFkB pot 47
O=[N+]([O-])c1nn(-c2ccc3c(c2)OCCO3)n(O)c1=NCc1ccccc1Cl	IL1B NFkB pot 92
COc1ccc(OC)c(NS(=O)(=O)c2ccc(N3CCCC3=O)cc2)c1	VCAM1 TNFa inh 41 (no result: E-sel TNF inh, IL1B NFkB pot, HUVEC tox IL1B, IL1B NFkB inh)
Cc1cc(C)cc(OCCCCCNCCO)c1	VCAM1 TNFa inh 96
CCOc1ccccc1C1CC(=O)Nc2cc3c(cc21)OCCO3 (stereo not drawn)	none (no result: E-sel TNF inh)
COc1ccc(C)cc1NC(=O)CCN1CC(C)OC(C)C1 (stereo not drawn)	none (no result: HUVEC tox TNFa, VCAM1 TNFa inh, IL1B NFkB pot, HUVEC tox IL1B, IL1B NFkB inh)
Cc1ccc(NC(=O)c2ccc3c(c2)OCCO3)cc1S(=O)(=O)Nc1cccc(Cl)c1	none (no result: HUVEC tox TNFa, VCAM1 TNFa inh, IL1B NFkB pot, HUVEC tox IL1B, IL1B NFkB inh)
Cc1cc(OCCCCCNCCO)cc(C)c1Cl	none (no result: HUVEC tox TNFa, VCAM1 TNFa inh, IL1B NFkB pot, HUVEC tox IL1B, IL1B NFkB inh)
C=CCn1c(COc2ccccc2)nnc1SCC(=O)O	E-sel TNF inh 62.0
Cc1cc(C(=O)NCc2ccc(S(N)(=O)=O)cc2)c(C)o1	none
CCCCCCCN=CC1=C(O)CC(c2ccccc2)CC1=O (stereo not drawn)	none (no result: HUVEC tox TNFa, VCAM1 TNFa inh, IL1B NFkB pot, HUVEC tox IL1B, IL1B NFkB inh)
COc1cccc(NC(=O)CSC2=C(C#N)C(c3ccco3)C3=C(CCCC3=O)N2)c1 (stereo not drawn)	none (no result: E-sel TNF inh)
COc1ccc(C(C)=O)c2c(O)cccc12	none
CCCCNC(=O)C1CCN(C/C(C)=C/c2ccccc2)CC1	none
CCOC(=O)N1CCN(C(=O)c2c(N)no[n+]2[O-])CC1	none (no result: HUVEC tox TNFa, VCAM1 TNFa inh, IL1B NFkB pot, HUVEC tox IL1B, IL1B NFkB inh)
COc1ccc2c(C(=O)CN3CCN(CCO)CC3)c[nH]c2c1	none
CCC(=O)NC(O)C(=O)c1ccc(C)cc1 (stereo not drawn)	IL1B NFkB inh 32
Cc1ccc(N2C(SCC(=O)O)=NC(=Nc3cccc(C)c3)C23CCCC3)cc1	none (no result: HUVEC tox TNFa, VCAM1 TNFa inh, IL1B NFkB pot, HUVEC tox IL1B, IL1B NFkB inh)
CC1(C)CC(=O)c2cnc(NC(=O)CCc3ccccc3)nc2C1	none
CCC(CC)NC(=O)COC(=O)CCC(=O)c1ccc(Cl)cc1	none (no result: HUVEC tox TNFa, VCAM1 TNFa inh, IL1B NFkB pot, HUVEC tox IL1B, IL1B NFkB inh)
COc1cc(/C=C(/C#N)C(=O)NCCc2c[nH]c3ccccc23)ccc1OCc1ccccc1F	VCAM1 TNFa inh 37
COc1ccc(-c2cc(C(F)(F)F)nc(-n3cc(Br)cn3)n2)cc1	IL1B NFkB pot 53.7
CCOC(=O)c1cnn(-c2nc3c(C)cccc3s2)c1C	HUVEC tox TNFa 90, VCAM1 TNFa inh 92
CCOC(=O)c1ccc(NC(=O)CN2CCN(c3ccccc3)CC2)cc1	none (no result: HUVEC tox TNFa, VCAM1 TNFa inh)
Cc1cc(/C=C(\C#N)C(=O)NCCc2c[nH]c3ccccc23)c(C)n1C	none (no result: HUVEC tox TNFa, VCAM1 TNFa inh, IL1B NFkB pot, HUVEC tox IL1B, IL1B NFkB inh)
Cc1ccc(C(=O)CSc2nnc(COc3ccc(C#N)cc3)n2-c2ccccc2)cc1	VCAM1 TNFa inh 95.9
N=C(N)SCc1nc2ccccc2c(=O)n1-c1ccccc1	E-sel TNF inh 61.0 (no result: HUVEC tox TNFa, VCAM1 TNFa inh, IL1B NFkB pot, HUVEC tox IL1B, IL1B NFkB inh)
COc1ccc(OCc2nnc(SC3CCOC3=O)n2-c2ccccc2)cc1 (stereo not drawn)	none (no result: E-sel TNF inh)
CCNC(=O)CCn1nc(-c2ccc(Cl)cc2)c2ccccc2c1=O	HUVEC tox TNFa 96, VCAM1 TNFa inh 84 (no result: E-sel TNF inh)
O=S(=O)(Nc1ccc(S(=O)(=O)Nc2ccccc2)cc1)c1ccccc1	none
CN(C)CCCOC(=O)c1cc2ccccc2o1	none (no result: HUVEC tox TNFa, VCAM1 TNFa inh)
COc1ccc(C(=O)Nc2oc(-c3ccccc3)c(-c3ccccc3)c2C#N)cc1	none
O=C(CCNC(=O)c1ccc(Cl)cc1)Nc1c(F)c(F)cc(F)c1F	none (no result: HUVEC tox TNFa, VCAM1 TNFa inh, IL1B NFkB pot, HUVEC tox IL1B, IL1B NFkB inh)
Cc1ccc(C[n+]2cccc(-c3ccccc3)c2)c(C)c1	none (no result: HUVEC tox TNFa, VCAM1 TNFa inh, IL1B NFkB pot, HUVEC tox IL1B, IL1B NFkB inh)
COC(=O)Sc1nc(N2CCOCC2)c2c(c1C#N)CC(C)(C)OC2	VCAM1 TNFa inh 41 (no result: E-sel TNF inh)
O=c1[nH][nH]cc1C=Nc1ccc(Cl)cc1	E-sel TNF inh 97 (no result: HUVEC tox TNFa, VCAM1 TNFa inh, IL1B NFkB pot, HUVEC tox IL1B, IL1B NFkB inh)
COc1ccc(CCNC(=O)CSc2nnc3ccc(-c4cccnc4)nn23)cc1	none (no result: HUVEC tox TNFa, VCAM1 TNFa inh, IL1B NFkB pot, HUVEC tox IL1B, IL1B NFkB inh)
O=C(CN(CCc1ccccc1)S(=O)(=O)c1ccc(Br)cc1)N/N=C/c1ccccc1C(=O)O	none (no result: HUVEC tox TNFa, VCAM1 TNFa inh, IL1B NFkB pot, HUVEC tox IL1B, IL1B NFkB inh)
COc1ccc2c(c1)-c1c(ssc1=S)C(C)(C)N2	HUVEC tox IL1B 93.9
COc1ccc2c(c1)SC1=NCCS(=O)(=O)N12	HUVEC tox TNFa 80 (no result: E-sel TNF inh)
O=C(CN1CCCCCC1=O)OCc1ncc(-c2ccccc2)o1	VCAM1 TNFa inh 90 (no result: E-sel TNF inh)
COc1cccc(NC(=O)CSc2nc3ccccc3cc2Cc2ccccc2)c1	none
Cc1noc(NS(=O)(=O)c2ccc(NC(=O)CSc3nc4c(cc3C#N)CCC4)cc2)c1C	IL1B NFkB pot 68 (no result: E-sel TNF inh)
O=C(Nc1ccc(F)cc1)N1CCOCC1	E-sel TNF inh 77
C#CCOc1ccc(Br)cc1/C=N/O	IL1B NFkB inh 46
CC(C)NC(=O)CCn1nc(-c2ccc(Cl)cc2)c2ccccc2c1=O	none (no result: HUVEC tox TNFa, VCAM1 TNFa inh, IL1B NFkB pot, HUVEC tox IL1B, IL1B NFkB inh)
CCCN(Cc1cc2cccc(C)c2[nH]c1=O)C(=O)c1cccc(OC)c1	HUVEC tox IL1B 92, IL1B NFkB inh 95
CCN1CCC2(CC1)C(C#N)=C(N)Oc1c2sc2nc(C)cc(C)c12	VCAM1 TNFa inh 84
O=C(O)c1ccccc1C(=O)Nc1ccccc1	none
O=C(CN(CCc1ccccc1)S(=O)(=O)c1ccc(Cl)cc1)N/N=C/c1ccccc1C(=O)O	none (no result: HUVEC tox TNFa, VCAM1 TNFa inh, IL1B NFkB pot, HUVEC tox IL1B, IL1B NFkB inh)
O=C(COc1ccccc1)Nc1ccccc1N1CCN(c2ccccc2)CC1	IL1B NFkB pot 42
